Screening data (PubChem)
Shown are actives, neighbours in structure and some others; about 11% of the full set was active somewhere.
BAZ2B inh: qHTS Assay for Inhibitors of BAZ2B; Potency, µM (titrated, usually from 114 µM), usual class: inhibitors; Bromodomain adjacent to zinc finger domain protein 2B (Homo sapiens), Q9UIF8; AID 504333, 2011; hit rate 4.4% among 360,000; AlphaScreen BAZ2B-H3K14Ac peptide displacement; further: nearly all actives have a fitted effect of over 60% in size
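Compounds, titrated to a top concentration of 110 uM, were incubated 30 min at room temperature with preformed BAZ2B/acetyl-K14 H3 peptide complex (50 nM each). Proximity signal was measured by AlphaScreen after 20 min with beads.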
G9a inh: qHTS Assay for Inhibitors of Histone Lysine Methyltransferase G9a; Histone-lysine N-methyltransferase EHMT2 (Homo sapiens), Q96KQ7; G9a H3K9 monomethylation, AlphaScreen, 2 h; Potency, µM (doses to about 102 µM), usual class: inhibitors; hit rate 8.8% among 350,000; AID 504332, 2011; further: nearly all actives have a fitted effect of over 75% in size
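Signal arises when biotinylated H3K9 peptide, once monomethylated, bridges streptavidin donor and antibody-captured acceptor beads. Enzyme at 20 nM was preincubated 15 min with test compounds; peptide 500 nM and SAM 20 uM then reacted for 2 h.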
PI5P4Ka inh: qHTS for Inhibitors of phosphatidylinositol 5-phosphate 4-kinase (PI5P4K); AID 652105, 2013; max response, %; PI5P4Kalpha enzyme, ADP-Glo luminescence, 60 min; stronger effect = lower value; hit rate 1.2% among 330,000; active means max response of -50% or lower; inconclusive means between -30% and -50%; inactive means -30% or higher; further: value at the top dose of about 77 µM
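Enzyme plus substrate dispensed, test compounds pinned in, then ATP (5 microM final) added. After 60 min at RT, ADP-Glo reagent 1 for 45 min and reagent 2 for 30 min preceded luminescence imaging.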
L3MBTL1 inh: qHTS Assay for the Inhibitors of L3MBTL1. AID 485360, 2010. AlphaScreen L3MBTL1–H3K9me1 peptide binding. hit rate 0.66% among 230,000. Potency, µM (series often up to 57.1 µM), actives largely listed as inhibitors. Lethal(3)malignant brain tumor-like protein 1 (Homo sapiens), Q9Y468; further: nearly all actives have a fitted effect of over 60% in size
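Read-out is AlphaScreen signal from streptavidin donor and nickel chelate acceptor beads (10 ug/mL final each) bridging L3MBTL1 (50 nM) and biotinylated K9-monomethylated H3(1-15) peptide (75 nM), after 30 min compound exposure at room temperature.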
HP1b binding inh: HTS for Inhibitors of HP1-beta Chromodomain Interactions with Methylated Histone Tails. Chromobox protein homolog 1 (Homo sapiens), P83916. AlphaScreen HP1-beta / biotin-H3K9me3 peptide binding. Potency, µM (doses to about 114 µM), hits mostly inhibitors. hit rate 0.56% among 390,000; further: nearly all actives have a fitted effect of over 70% in size
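HP1-beta protein (50 nM final) preincubated 30 min at room temperature with biotinylated H3(1-18)K9me3 peptide (50 nM) in PBS pH 7.4, 0.01% Tween-20, then compound added for 30 min. AlphaScreen streptavidin donor/nickel chelate acceptor beads (10 ug/mL final), 30 min dark, luminescence read.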
JMJD2A Tudor inh: qHTS Assay for Inhibitors of JMJD2A-Tudor Domain. AlphaScreen JMJD2A-Tudor / H3K4me3 peptide binding. Potency, µM (series often up to 114 µM), actives largely listed as inhibitors. Lysine-specific demethylase 4A (Homo sapiens), O75164. hit rate 4.4% among 390,000. AID 504339, 2011; further: nearly all actives have a fitted effect of over 50% in size
A number is an active result; i = inactive; ? = inconclusive; nt = no result given; [ ] = dose if it differs, or a comment. Unless noted, the call rests on the fitted dose curve; in most records, active means well fitted inhibition curve with a large enough effect; inconclusive means small, poorly fitted or top-dose-only effect; inactive means no such curve, though single readings can be large or run the other way.

SMILES	BAZ2B inh	G9a inh	PI5P4Ka inh	L3MBTL1 inh	HP1b binding inh	JMJD2A Tudor inh
O=C(N/N=C(\c1ccccc1)c1ccccn1)c1cccc([N+](=O)[O-])c1	25µM	i	i	nt	i	?
Cc1ccc(CNC(=O)C2CCCN(c3nc4c(C)cc(C)cc4s3)C2)cc1 (stereo unspecified)	i	i	nt	nt	i	i
COc1ccc(C2/C(=C(/O)c3ccc4c(c3)CC(C)O4)C(=O)C(=O)N2CCN2CCOCC2)cc1 (stereo unspecified)	i	45µM	i	i	i	i
COc1ccc(S(=O)(=O)Nc2ccc3oc4c(c3c2)C(=O)CC(C)(C)C4)cc1	i	i	nt	nt	i	i
C#CCSc1nsc(SCC#C)c1C#N	i	i[12.7 µM]	nt	i	?	56µM
CCOCCCNC(=S)N(CCN(C)C)Cc1cc2cc3c(cc2[nH]c1=O)OCCO3	i	50.1µM	i	i	i	i
COc1ccc(-c2onc(C)c2C)cc1S(=O)(=O)N1CCN(c2ccc(Cl)cc2)CC1	i	i	nt	nt	i	i
Nc1n[nH]c(-c2ccccc2[N+](=O)[O-])n1	i	i	i	i	i	i
CCOCCCNCC(=O)Nc1ccccc1N1CCOCC1	35µM	11µM	nt	i	?	4µM
O=C(Nc1nnc(CCc2ccccc2)s1)C1CCN(C(=O)c2ccco2)CC1	nt	nt	nt	nt	i	i
CSc1nnc(C)c(/C=C/Nc2ccc(F)cc2F)n1	?	?	i	i	i	i
O=C(c1cc(-c2ccc(Cl)cc2)on1)N1CCCCCC1	i	i	i	nt	i	25µM
CCN(CC)S(=O)(=O)c1ccc(-n2cnnn2)c(C)c1	i	i	nt	nt	i	i
Cc1ccc(NC(=O)c2cnc3sc(N4CCOCC4)nn3c2=O)cc1N(C)C	i	i	nt	nt	i	i
Cn1cc(SCC(=O)N2CCN(c3ccccc3)CC2)c2ccccc21	?	40µM	i	nt	i	?
COCCCNC(=O)c1cnn(-c2ccc(F)cc2F)c1C1CCNCC1	i	i	nt	nt	i	i
CCn1cc(C(=O)O)c(=O)c2cc(S(=O)(=O)N(C)C)ccc21	i	?	nt	i	i	20µM
COc1ccc(-c2nc(N3CCCCCC3)sc2C(=O)c2ccccc2)cc1	i	i	i	i	i	i
CC(=O)Nc1cccc(-c2nnc(-c3ccccc3)o2)c1	i	i[12.7 µM]	i	i	i	i
CCCN1CCC(NC(=S)Nc2ccc(OC)c(OC)c2)CC1	i	50.1µM	i	i	i	i
O=c1c2ccccc2n2c(=S)[nH]nc2n1-c1ccccc1	?	5µM	i	nt	?	3.2µM
N#Cc1ccccc1N1CCN(C(=O)c2ccc(NC(=O)c3ccc(Br)o3)cc2)CC1	50µM	i[2.33 µM]	?	?	i	56µM
COc1ccc(N=CC2=C(O)c3ccccc3C2=O)c(OC)c1	?	?	i	i	i	i
Cc1cccc(Nc2nc(N)nc(N)c2N=O)c1	nt	nt	-51	nt	i	i
CSc1ccc(C2c3[nH]c4ccccc4c3CCN2C(=O)c2ccnn2C)cc1 (stereo unspecified)	?	39.8µM	i	i	i	?
SMILES	BAZ2B inh	G9a inh	PI5P4Ka inh	L3MBTL1 inh	HP1b binding inh	JMJD2A Tudor inh
Cn1c(=O)oc2cc(S(=O)(=O)N3CCCC(C(=O)NCc4ccc(F)cc4)C3)ccc21 (stereo unspecified)	i	i	nt	nt	i	i
Cc1ccccc1/C=N/Nc1ccc(Cl)nn1	i	10µM	i	i	i	i
CCSc1nnc2c(n1)OC(c1ccc(OC)cc1OC)N(C(C)=O)c1ccccc1-2 (stereo unspecified)	i	i	nt	nt	i	i
COc1cc(/C=N/NS(=O)(=O)c2ccc(C)c([N+](=O)[O-])c2)cc([N+](=O)[O-])c1O	50µM	40µM	?	i	i	i
O=C(c1cc2ccccc2oc1=O)N1CCN(c2ccc(F)cc2)CC1	i	i	nt	nt	i	i
NC(C(=O)O)c1nn[nH]n1 (stereo unspecified)	nt	nt	nt	nt	i	10µM
O=C(c1cnccn1)N1CCC2(CCCN(c3ccc(-c4ccccc4)cc3)C2)CC1	nt	i[12.7 µM]	nt	nt	nt	nt
COc1ccc(/C=C(\C#N)c2nc(-c3cc4c(ccc5ccccc54)oc3=O)cs2)cc1O	i	i	nt	nt	i	i
COc1ccc(C2c3ccc4ccccc4c3Oc3ncn(CCCO)c(=N)c32)cc1 (stereo unspecified)	70.8µM	i	i	i	i	i
CCn1ccc2cc(S(=O)(=O)N3CCCN(C(=O)NCC(C)C)CC3)ccc21	i	i	nt	nt	i	i
O=c1c2cnn(-c3ccc(F)cc3)c2ncn1Cc1ccccc1Cl	i	i	nt	nt	i	i
Cc1nn(-c2ccccn2)c2c1C(c1ccsc1)C1=C(CCCC1=O)N2 (stereo unspecified)	i	?	i	nt	i	i
COc1ccc(OC)c(NC(=O)N2CC3CCCN3c3ccccc32)c1 (stereo unspecified)	20µM	18µM	nt	nt	?	40µM
Cn1c(C(=O)NCCN2CCCCCC2)cc2c(=O)n(C)c3ccccc3c21	?	35µM	i	nt	i	i
CCOC(=O)C1NN=C(C(=O)c2ccccc2)C1c1ccc(OC)cc1 (stereo unspecified)	i	i	i	nt	i	i
CCOC(=O)N1CCc2c(sc3c2c(=O)n(-c2ccc(Cl)cc2)c(=O)n3CC(C)C)C1	i	i	nt	nt	i	i
Cc1cc(C2C(C#N)=C(N)Oc3n[nH]c(C)c32)c(C)s1 (stereo unspecified)	?	i[0.501 µM]	i	i	i	i
Brc1cccc(-c2cnc3n2CCCCC3)c1	i	44.7µM	i	nt	i	?
O=C(CSc1ccccc1)OCC(=O)N1CCN(C(=O)c2ccco2)CC1	i	i[12.7 µM]	i	i	i	i
CCN1C/C(=C\c2cccc(C)c2)c2nc3ccccc3c(C(=O)O)c2C1	?	i[0.501 µM]	nt	i	nt	nt
O=S(=O)(c1ccc(F)cc1)c1nc(-c2ccc(F)cc2)oc1NCCN1CCOCC1	i	50µM	i	i	i	i
Cc1c(C(=O)N2CCOCC2)c(S(=O)(=O)Nc2ccc(Br)cc2F)c(C)n1C	i	i	i	nt	i	18µM
O=C(Cn1cc(S(=O)(=O)Cc2cccc([N+](=O)[O-])c2)c2ccccc21)N1CCOCC1	i	?	i	nt	i	i
CCOC1(OCC)N=C(N)C2(C#N)C(c3cccc(C)c3)C12C#N (stereo unspecified)	i	40µM	i	i	i	i
CC(C)c1ccc(S(=O)(=O)c2ccc(NN)cc2)cc1	i	10µM	i	i	i	i
